# High-throughput results (PubChem BioAssay)
# A selection: hits, their analogues and other compounds. The true share with any hit is near 5.9%.
# DAX1 inh: inhibitors of human orphan nuclear receptor DAX1 (NR0B1); HEK293 Gal4-DAX1 luciferase reporter, luminescence; inhibition, % at 6.75 µM; 340,000 tested, 0.99% active; AID 504766;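 active means inhibition above the mean over all tested compounds plus 3 SD, cut at about 4.2% in these data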;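 further: 0% = DAX1-transfected cells with DMSO and 100% = empty-vector control cells with DMSO; inhibition shows as a rise in luminescence from relieved DAX1 repression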
# Target sequence (P51843 207-470 limits assumed): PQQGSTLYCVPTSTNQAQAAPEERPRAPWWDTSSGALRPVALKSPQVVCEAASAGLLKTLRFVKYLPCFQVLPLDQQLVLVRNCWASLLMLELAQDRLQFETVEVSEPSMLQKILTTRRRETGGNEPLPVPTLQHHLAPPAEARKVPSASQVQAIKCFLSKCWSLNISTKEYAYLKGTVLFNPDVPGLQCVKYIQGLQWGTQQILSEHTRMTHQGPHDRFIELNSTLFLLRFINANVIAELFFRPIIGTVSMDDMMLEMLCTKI
# FXN GAA850 act: activators of GAA850 frataxin (FXN) promoter. activation, % at 6 µM. HEK293 lucGAA850 FXN promoter luciferase reporter, 24 h; percent of 10 µM SAHA response. AID 540364. 360,000 tested, 0.56% active;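 active means activation above the average of all compounds screened plus 3 SD, cutoff fixed separately per campaign, cut at about 7.5% in these data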;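 further: 0% = DMSO wells and 100% = 10 µM SAHA wells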
# HSF-1 act: increases HSF-1 driven luciferase reporter signal | AID 504408 | NIH3T3-HGL HSF-1 luciferase reporter, MG132, 8 h; 100% = twice DMSO control signal | activation, % at 9 µM | 300,000 tested, 1.7% active;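 active means mean replicate activation of at least 50% with a set share of replicates each reaching 50%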;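 further: 0% = median of the neutral control wells and 100% = twice that signal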
# AHR activator: activates the human aryl hydrocarbon receptor; P35869; AHR-responsive luciferase reporter cells, luminescence; activation, % at 5 µM; 320,000 tested, 2.5% active; AID 2796; in the data active means activation above about 47%;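 further: 0% = vehicle wells and 100% = reference agonist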
# HSP90 refold inh: HSP90 refolding inhibition in rabbit reticulocyte lysate; 290,000 tested, 0.91% active; luciferase refolding luminescence, 3 h; inhibition, % at 5.6 µM;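 active means inhibition above the screen-wide mean plus 3 SD, computed separately per campaign, cut at about 16% in these data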;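 further: 0% = DMSO wells and 100% = 60 µM geldanamycin wells; inhibitors lower the luminescence because luciferase stays unfolded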
# HSF1 inhib: HSF1 inhibition. activity change, negative = inhibition, % at 7.5 µM (by protocol). 300,000 tested, 0.77% active. AID 2098. NIH3T3-HGL HSE-luciferase, MG132-induced, luminescence 8 h; hits give low values;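 active means more than half of replicate wells show activity change below -50%, luminescence cut by over half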;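 further: luciferase reports HSF-1 transcriptional activity via heat shock element; 0% = median of DMSO wells and -100% = zero luminescence signal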
# Numbers without * were called inactive; / = not tested or not shown.
SMILES,DAX1 inh,FXN GAA850 act,HSF-1 act,AHR activator,HSP90 refold inh,HSF1 inhib
CN(C(=O)COC(=O)COc1ccc2ccccc2c1)c1ccccc1,1,0,/,/,/,/
Cn1c(=O)n(CCc2ccccc2)c(=O)c2c1nc1n2CCN1Cc1ccco1,-2,-1,0,66*,2,-2
O=C1c2ccccc2-c2onc3ccc(N4CCCC4)c1c23,-3,1,93*,/,0,59
CCCCc1nnc(NC(=O)C(=O)OCC)s1,0,-2,10,-2,5,-8
CCOC(=O)CCc1c(C)c2ccc3c(c2oc1=O)CN(CCCO)CO3,-1,1,-5,4,11,1
COc1ccc(-c2nn(-c3ccccc3)cc2/C=N/Nc2ccc3ccccc3n2)cc1OC,-2,2,2,49*,5,6
CC1CC(=O)Nc2cc([N+](=O)[O-])ccc2N1 (stereo not given),1,0,-92,0,4,-89*
CCN1CCN(C(=O)c2cc3c(-c4ccc(Cl)cc4)nn(C)c3s2)CC1,4.5*,2,35,64*,4,13
CN(Cc1ccccc1)C(=O)CCC1CCN(S(C)(=O)=O)CC1,0,0,7,-4,7,0
O=C(c1cccc(S(=O)(=O)NCc2ccc3c(c2)OCO3)c1)N1CCCC1,0,1,/,0,/,/
CC(C)OC(=O)CSc1nnc(-c2ccc(C(C)(C)C)cc2)n1N,5.0*,0,6,3,6,13
N#CC(c1ccc(N)cc1)C(CC(=O)c1ccccc1)c1ccccc1 (stereo not given),3,2,/,/,/,/
Cc1cc(C)n(CCC(=O)N2CCN(S(=O)(=O)c3ccccc3)CC2)n1,2,0,-19,0,1,-5
Cc1ccc2nc(NC(=O)CN3C(=O)NC4(CCCC4)C3=O)sc2c1,1,2,-24,-8,/,-2
Cc1nc(Cl)sc1C(=O)Nc1ccc(Cl)cc1,0,2,12,93*,2,9
CNC(C)C(=O)NC(C(=O)NC(C)C(=O)NNc1ccccc1)C(C)C (stereo not given),/,-3,/,/,/,/
COc1cccc2c1C(=O)c1c(O)c3c(c(O)c1C2=O)C[C@](O)(C(C)=O)C[C@H]3O[C@@H]1C[C@@H](N)[C@@H](O)[C@@H](C)O1,0,-12,-63,65*,/,-67*
Cc1cccn2c(=O)c(/C=C(\C#N)C(=O)NC3CCS(=O)(=O)C3)c(Oc3ccccc3Cl)nc12 (stereo not given),-1,4,31,2,4,11
COc1cc(C2NC(=S)NC(C)=C2C(=O)Nc2ccc(C)cc2)ccc1O (stereo not given),2,4,84*,6,4,43
COc1cc(-c2cn(S(=O)(=O)c3cccc4nsnc34)nc2N)cc(OC)c1OC,0,-12,59*,19,0,19
COc1ccc(-c2ccc(CN3C(C(C)C)C(=O)N(Cc4cn(CC5CCCCC5)nn4)CCS3(=O)=O)cc2)cc1OC (stereo not given),-2,-3,/,/,/,/
Cc1cc(NCCCn2ccnc2)n2nc(-c3ccc(F)cc3)cc2n1,0,0,3,47,-1,7
Oc1cccc(/C=N/NC(=S)Nc2cccnc2)c1O,-1,5,14,10,2,7
O=[N+]([O-])c1ccc(C2CC(c3ccccc3)=Nc3ccccc3S2)cc1 (stereo not given),2,2,40,15,2,24
CC[n+]1ccc(C(=O)NCc2ccccc2)cc1,0,2,3,0,0,-6
SMILES,DAX1 inh,FXN GAA850 act,HSF-1 act,AHR activator,HSP90 refold inh,HSF1 inhib
Cc1cc(Cl)ccc1OCC(=O)OCC(=O)NC1CCS(=O)(=O)C1 (stereo not given),1,0,/,3,/,/
Cc1csc2ncc(C(=O)NCCc3ccccc3)c(=O)n12,2,1,39,41,-1,15
Cn1cc(-c2nnc(-c3ccccc3)o2)c2ccccc21,4,2,66*,49*,-4,35
O=C(Nc1ccc(S(=O)(=O)Nc2ccccc2)cc1)C1COc2ccccc2O1 (stereo not given),-2,1,-1,0,-3,3
COc1ccc(OC(C)C(=O)N2CCC(C)CC2)cc1 (stereo not given),0,2,-73,2,0,-66*
O=C(CN(c1cccc(Cl)c1)S(=O)(=O)c1ccc(Cl)cc1)N1CCc2ccccc2C1,0,0,34,61*,2,15
